Measured values reported in article PMC7862700, “An all-to-all approach to the identification of sequence-specific readers for epigenetic DNA modifications on cytosine”.

How the values were obtained:
Test in all cases: DAPPL (digital affinity profiling via proximity ligation, sequencing); 10 mM Tris-HCl pH 7.5, 50 mM NaCl, 1 mM DTT, 4% glycerol, room temperature, 30 min; GST-TFs on glutathione beads, 16-mer random dsDNA library, 0.1% formaldehyde crosslink after washing; high values mean tight binding
Conditions in all cases: protein: recombinant; tags: N-terminal GST; dsDNA, one strand shown
[1] = target: T1, ERF (Homo sapiens, UniProt P50548 1-548)
T1 sequence: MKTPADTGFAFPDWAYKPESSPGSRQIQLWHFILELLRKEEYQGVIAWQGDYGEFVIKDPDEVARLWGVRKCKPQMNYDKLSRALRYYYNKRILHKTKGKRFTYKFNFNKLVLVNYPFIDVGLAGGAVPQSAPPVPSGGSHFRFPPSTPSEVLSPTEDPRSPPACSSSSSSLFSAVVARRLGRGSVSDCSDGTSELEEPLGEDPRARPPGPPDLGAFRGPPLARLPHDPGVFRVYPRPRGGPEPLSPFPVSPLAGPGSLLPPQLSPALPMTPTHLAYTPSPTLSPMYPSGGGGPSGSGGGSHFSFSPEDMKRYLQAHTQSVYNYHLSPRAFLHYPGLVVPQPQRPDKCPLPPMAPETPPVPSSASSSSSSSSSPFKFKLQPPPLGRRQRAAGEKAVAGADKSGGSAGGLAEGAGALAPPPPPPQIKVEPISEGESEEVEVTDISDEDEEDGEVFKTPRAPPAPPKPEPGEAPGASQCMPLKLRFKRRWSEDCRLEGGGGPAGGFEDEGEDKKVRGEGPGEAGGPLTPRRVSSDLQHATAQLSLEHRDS
Method in brief: (§1)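 Human transcription factors fused to GST were expressed in yeast, captured on glutathione beads, given DNA barcodes and pooled with a GST-only negative control. Pools were incubated with 200 nmole of a 16-mer random double-stranded DNA library in Tris/NaCl/DTT/glycerol buffer at room temperature for 30 min. They were then washed, crosslinked with 0.1% formaldehyde, proximity-ligated (BsaI/T4 ligase, 1 h, 37 °C), PCR-amplified and sequenced on an Illumina NextSeq500. Binding signal is each 6-mer's read frequency for a factor divided by its frequency for the GST control.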

[2] = target: T2, ETV3L (Homo sapiens, UniProt Q6ZN32 1-361)
T2 sequence: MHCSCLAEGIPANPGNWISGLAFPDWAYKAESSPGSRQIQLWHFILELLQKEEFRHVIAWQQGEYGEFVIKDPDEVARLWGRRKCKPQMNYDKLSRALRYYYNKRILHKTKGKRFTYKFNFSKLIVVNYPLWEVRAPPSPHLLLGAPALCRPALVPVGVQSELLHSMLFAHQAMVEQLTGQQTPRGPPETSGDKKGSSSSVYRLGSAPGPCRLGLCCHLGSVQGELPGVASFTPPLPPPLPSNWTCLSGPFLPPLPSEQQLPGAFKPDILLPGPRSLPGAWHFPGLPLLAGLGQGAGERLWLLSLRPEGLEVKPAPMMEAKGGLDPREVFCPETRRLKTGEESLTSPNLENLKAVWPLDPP
Method in brief: as §1

[3] = target: T3, ETS2 (Homo sapiens, UniProt P15036 1-469)
T3 sequence: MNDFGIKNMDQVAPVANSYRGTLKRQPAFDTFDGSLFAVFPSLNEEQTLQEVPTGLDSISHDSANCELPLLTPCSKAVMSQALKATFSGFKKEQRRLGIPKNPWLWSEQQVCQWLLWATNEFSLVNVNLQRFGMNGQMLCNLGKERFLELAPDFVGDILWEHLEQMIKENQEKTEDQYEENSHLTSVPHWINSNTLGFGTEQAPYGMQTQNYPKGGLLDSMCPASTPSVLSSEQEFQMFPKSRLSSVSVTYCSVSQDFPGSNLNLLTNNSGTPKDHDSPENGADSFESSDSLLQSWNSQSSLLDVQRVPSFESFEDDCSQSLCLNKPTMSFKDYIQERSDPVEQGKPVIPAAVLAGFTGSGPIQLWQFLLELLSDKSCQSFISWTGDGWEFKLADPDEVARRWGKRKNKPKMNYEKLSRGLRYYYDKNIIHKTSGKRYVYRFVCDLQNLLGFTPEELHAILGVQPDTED
Method in brief: as §1

[4] = target: T4, SPDEF (Homo sapiens, UniProt O95238 1-335)
T4 sequence: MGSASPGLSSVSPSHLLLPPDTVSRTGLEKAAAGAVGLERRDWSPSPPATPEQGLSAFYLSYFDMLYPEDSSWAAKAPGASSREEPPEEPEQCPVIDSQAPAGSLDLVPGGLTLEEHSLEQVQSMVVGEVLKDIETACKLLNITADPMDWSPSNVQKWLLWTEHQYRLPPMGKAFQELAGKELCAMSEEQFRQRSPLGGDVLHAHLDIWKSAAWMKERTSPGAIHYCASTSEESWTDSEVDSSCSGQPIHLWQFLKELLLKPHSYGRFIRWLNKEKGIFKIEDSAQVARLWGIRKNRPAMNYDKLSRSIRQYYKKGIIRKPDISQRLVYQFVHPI
Method in brief: as §1

[5] = target: T5, ETV7 (Homo sapiens, UniProt Q9Y603 1-341)
T5 sequence: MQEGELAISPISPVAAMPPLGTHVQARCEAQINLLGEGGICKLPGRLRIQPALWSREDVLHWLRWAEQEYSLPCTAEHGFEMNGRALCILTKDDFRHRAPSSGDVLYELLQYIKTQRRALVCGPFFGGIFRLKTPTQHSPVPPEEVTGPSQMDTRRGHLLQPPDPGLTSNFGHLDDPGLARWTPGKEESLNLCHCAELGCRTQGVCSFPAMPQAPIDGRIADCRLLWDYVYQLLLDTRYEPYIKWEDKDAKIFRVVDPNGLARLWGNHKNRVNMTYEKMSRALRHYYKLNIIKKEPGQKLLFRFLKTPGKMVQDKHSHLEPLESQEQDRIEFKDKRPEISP
Method in brief: as §1

[6] = target: T6, ELF5 (Homo sapiens, UniProt Q9UKW6-2 1-255)
T6 sequence: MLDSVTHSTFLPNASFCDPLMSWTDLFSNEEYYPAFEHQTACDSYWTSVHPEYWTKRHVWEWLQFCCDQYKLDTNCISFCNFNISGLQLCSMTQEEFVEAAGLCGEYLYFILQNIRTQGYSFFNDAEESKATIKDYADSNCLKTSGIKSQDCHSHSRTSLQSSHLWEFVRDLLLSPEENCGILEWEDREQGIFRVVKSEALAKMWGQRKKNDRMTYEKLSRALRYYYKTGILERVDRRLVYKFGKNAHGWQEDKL
Method in brief: as §1

[7] = target: T7, ETV3 (Homo sapiens, UniProt P41162-2 1-143)
T7 sequence: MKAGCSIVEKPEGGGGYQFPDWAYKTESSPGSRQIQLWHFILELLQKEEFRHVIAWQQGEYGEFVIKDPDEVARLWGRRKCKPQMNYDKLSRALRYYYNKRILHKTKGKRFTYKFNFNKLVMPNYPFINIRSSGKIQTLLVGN
Method in brief: as §1

[8] = target: ETV6 (Homo sapiens, UniProt P41212 1-452)
Chain of ETV6 (P41212 whole entry): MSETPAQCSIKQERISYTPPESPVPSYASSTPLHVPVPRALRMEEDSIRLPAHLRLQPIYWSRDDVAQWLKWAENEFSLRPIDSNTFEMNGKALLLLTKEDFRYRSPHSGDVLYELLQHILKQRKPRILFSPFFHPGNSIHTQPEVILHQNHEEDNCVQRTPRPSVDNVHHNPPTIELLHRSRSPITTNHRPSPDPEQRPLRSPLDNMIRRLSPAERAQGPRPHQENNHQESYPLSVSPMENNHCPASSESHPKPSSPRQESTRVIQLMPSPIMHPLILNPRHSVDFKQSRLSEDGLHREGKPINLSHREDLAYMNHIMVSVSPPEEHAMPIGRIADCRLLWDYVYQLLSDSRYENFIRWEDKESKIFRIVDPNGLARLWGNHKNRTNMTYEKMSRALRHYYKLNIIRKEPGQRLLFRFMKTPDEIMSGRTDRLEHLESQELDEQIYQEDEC
Method in brief: as §1

CCACCC
binding signal [1]: 1.24 fold enrichment (6-mer frequency, TF over GST control)
binding signal [2]: 1.37 fold enrichment (6-mer frequency, TF over GST control)
binding signal [3]: 1.18 fold enrichment (6-mer frequency, TF over GST control)
binding signal [4]: 1.22 fold enrichment (6-mer frequency, TF over GST control)
binding signal [5]: 1.09 fold enrichment (6-mer frequency, TF over GST control)
binding signal [6]: 1.21 fold enrichment (6-mer frequency, TF over GST control)
binding signal [7]: 1.28 fold enrichment (6-mer frequency, TF over GST control)
binding signal [8]: 1.24 fold enrichment (6-mer frequency, TF over GST control)

GCCTCC
binding signal [1]: 1.39 fold enrichment (6-mer frequency, TF over GST control)
binding signal [2]: 1.27 fold enrichment (6-mer frequency, TF over GST control)
binding signal [3]: 1.27 fold enrichment (6-mer frequency, TF over GST control)
binding signal [4]: 1.3 fold enrichment (6-mer frequency, TF over GST control)
binding signal [5]: 1.29 fold enrichment (6-mer frequency, TF over GST control)
binding signal [6]: 1.29 fold enrichment (6-mer frequency, TF over GST control)
binding signal [7]: 1.24 fold enrichment (6-mer frequency, TF over GST control)
binding signal [8]: 1.16 fold enrichment (6-mer frequency, TF over GST control)

ATGCGG
binding signal [1]: 1.12 fold enrichment (6-mer frequency, TF over GST control)
binding signal [2]: 1.25 fold enrichment (6-mer frequency, TF over GST control)
binding signal [3]: 1.32 fold enrichment (6-mer frequency, TF over GST control)
binding signal [4]: 1.32 fold enrichment (6-mer frequency, TF over GST control)
binding signal [5]: 1.25 fold enrichment (6-mer frequency, TF over GST control)
binding signal [6]: 1.21 fold enrichment (6-mer frequency, TF over GST control)
binding signal [7]: 1.45 fold enrichment (6-mer frequency, TF over GST control)
binding signal [8]: 1.26 fold enrichment (6-mer frequency, TF over GST control)

ATCCAC
binding signal [1]: 1.27 fold enrichment (6-mer frequency, TF over GST control)
binding signal [2]: 1.05 fold enrichment (6-mer frequency, TF over GST control)
binding signal [3]: 1.2 fold enrichment (6-mer frequency, TF over GST control)
binding signal [4]: 1.18 fold enrichment (6-mer frequency, TF over GST control)
binding signal [5]: 1.18 fold enrichment (6-mer frequency, TF over GST control)
binding signal [6]: 1.16 fold enrichment (6-mer frequency, TF over GST control)
binding signal [7]: 1.14 fold enrichment (6-mer frequency, TF over GST control)
binding signal [8]: 1.25 fold enrichment (6-mer frequency, TF over GST control)

TCTAAC
binding signal [1]: 1.22 fold enrichment (6-mer frequency, TF over GST control)
binding signal [2]: 1.19 fold enrichment (6-mer frequency, TF over GST control)
binding signal [3]: 1.19 fold enrichment (6-mer frequency, TF over GST control)
binding signal [4]: 1.14 fold enrichment (6-mer frequency, TF over GST control)
binding signal [5]: 1.29 fold enrichment (6-mer frequency, TF over GST control)
binding signal [6]: 1.15 fold enrichment (6-mer frequency, TF over GST control)
binding signal [7]: 1.18 fold enrichment (6-mer frequency, TF over GST control)
binding signal [8]: 1.22 fold enrichment (6-mer frequency, TF over GST control)

CATCTG
binding signal [1]: 1.35 fold enrichment (6-mer frequency, TF over GST control)
binding signal [2]: 1.23 fold enrichment (6-mer frequency, TF over GST control)
binding signal [3]: 1.24 fold enrichment (6-mer frequency, TF over GST control)
binding signal [4]: 1.23 fold enrichment (6-mer frequency, TF over GST control)
binding signal [5]: 1.33 fold enrichment (6-mer frequency, TF over GST control)
binding signal [6]: 1.23 fold enrichment (6-mer frequency, TF over GST control)
binding signal [7]: 1.17 fold enrichment (6-mer frequency, TF over GST control)
binding signal [8]: 1.11 fold enrichment (6-mer frequency, TF over GST control)

CGGCAT
binding signal [1]: 1.09 fold enrichment (6-mer frequency, TF over GST control)
binding signal [2]: 1.23 fold enrichment (6-mer frequency, TF over GST control)
binding signal [3]: 1.17 fold enrichment (6-mer frequency, TF over GST control)
binding signal [4]: 1.22 fold enrichment (6-mer frequency, TF over GST control)
binding signal [5]: 1.07 fold enrichment (6-mer frequency, TF over GST control)
binding signal [6]: 1.07 fold enrichment (6-mer frequency, TF over GST control)
binding signal [7]: 1.19 fold enrichment (6-mer frequency, TF over GST control)
binding signal [8]: 1.21 fold enrichment (6-mer frequency, TF over GST control)

TCCGTC
binding signal [1]: 1.16 fold enrichment (6-mer frequency, TF over GST control)
binding signal [2]: 1.46 fold enrichment (6-mer frequency, TF over GST control)
binding signal [3]: 1.3 fold enrichment (6-mer frequency, TF over GST control)
binding signal [4]: 1.6 fold enrichment (6-mer frequency, TF over GST control)
binding signal [5]: 1.14 fold enrichment (6-mer frequency, TF over GST control)
binding signal [6]: 1.57 fold enrichment (6-mer frequency, TF over GST control)
binding signal [7]: 1.55 fold enrichment (6-mer frequency, TF over GST control)
binding signal [8]: 1.37 fold enrichment (6-mer frequency, TF over GST control)

CTACAA
binding signal [1]: 1.05 fold enrichment (6-mer frequency, TF over GST control)
binding signal [2]: 1.15 fold enrichment (6-mer frequency, TF over GST control)
binding signal [3]: 1.16 fold enrichment (6-mer frequency, TF over GST control)
binding signal [4]: 1.14 fold enrichment (6-mer frequency, TF over GST control)
binding signal [5]: 1.01 fold enrichment (6-mer frequency, TF over GST control)
binding signal [6]: 1.16 fold enrichment (6-mer frequency, TF over GST control)
binding signal [7]: 1.1 fold enrichment (6-mer frequency, TF over GST control)
binding signal [8]: 1.18 fold enrichment (6-mer frequency, TF over GST control)
